PubChem BioAssay (EPA / NIEHS)
Records with an inconclusive call do not appear. The source made the active and inactive calls. How the source made its calls, unless noted: active means hit-call score of the fitted dose curve at least 0.9, where 1 is the maximum; inactive means score below 0.9.

Experiments:
[1] = ATG_TAL_CIS: Attagene CIS-FACTORIAL HepG2 Assay for human TAL Basal Promoter (AID 2282966); settings: HepG2 Attagene cis-factorial TAL promoter reporter; actives raise or lower the signal;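 further: background control endpoint measuring basal TAL promoter reporter mRNA not a specific factor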
Outline: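 Steps: transfect HepG2 with multiple reporter transcription units; dose 24 h; isolate RNA, reverse-transcribe, PCR-amplify, label with 6-FAM, digest with HpaI; resolve by capillary electrophoresis. Bidirectional fitting against DMSO baseline.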

[2] = ATG_TGFb_CIS: Attagene CIS-FACTORIAL HepG2 Assay for human Transforming Growth Factor (TGF) (AID 2282967); settings: HepG2 Attagene CIS TGFb reporter, mRNA transcription; actives raise or lower the signal
Outline: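 Multiplexed cis-reporter HepG2 system, 24 h treatment; mRNA induction read by fluorescence after RT-PCR and CE; DMSO negative control, bidirectional curve fitting.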

[3] = molecular target: Nuclear receptor subfamily 1 group I member 3 (Homo sapiens) (UniProt Q14994); assay: ATG_CAR_TRANS: Attagene TRANS-FACTORIAL HepG2 Assay for human Constitutive Androstane Receptor (CAR) (AID 2282969; active means hit-call score of the fitted dose curve at least 0.9, where 1 is the maximum;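 further: activators raise reporter mRNA above DMSO so AC50 marks induction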); settings: HepG2 Attagene TRANS-FACTORIAL CAR reporter
Outline: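 HepG2 cells transiently transfected with GAL4-UAS reporter units; TRANS format reads activity of exogenous chimeric NR-Gal4 protein. After 24 h dosing, reporter mRNA quantified by RT-PCR, 6-FAM labelling and capillary electrophoresis; gain of signal fitted against DMSO.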

[4] = ATG_M_19_TRANS: Attagene TRANS-FACTORIAL HepG2 Assay for M19 Transcription Factor (Internal Marker) (AID 2282974; active means hit-call score of the fitted dose curve at least 0.9, where 1 is the maximum); settings: HepG2 Attagene TRANS-FACTORIAL M19 internal marker reporter
Outline: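 24 h chemical exposure of transiently transfected HepG2 (MRTU library). RNA → oligo(dT) RT → PCR → 6-FAM labelling → HpaI cut → CE fluorescence. Positive-direction fit vs DMSO baseline; background internal-marker readout.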

[5] = ATG_GAL4_TRANS: Attagene TRANS-FACTORIAL HepG2 Assay for GAL4 (Internal Marker) (AID 2282976; active means hit-call score of the fitted dose curve at least 0.9, where 1 is the maximum); settings: HepG2 Attagene TRANS GAL4 internal marker reporter
Outline: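 Liver HepG2 line bearing multiplexed GAL4-UAS reporter constructs; 24 h chemical treatment. Transcripts were quantified as fluorescent fragments on capillary electrophoresis after RT-PCR and HpaI cut, with activity fitted upward from DMSO.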

[6] = molecular target: Estrogen-related receptor gamma (Homo sapiens) (UniProt P62508); assay: ATG_ERRg_TRANS: Attagene TRANS-FACTORIAL HepG2 Assay for human Estrogen-Related Receptor gamma (ERRg) (AID 2282977; active means hit-call score of the fitted dose curve at least 0.9, where 1 is the maximum;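 further: hits increase reporter signal over DMSO so potencies reflect activators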); settings: HepG2 Attagene TRANS reporter, ERRg transactivation
Outline: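 HepG2 cells transiently transfected with multiplexed GAL4-UAS reporter units and chimeric NR-Gal4 constructs were exposed to test chemicals for 24 h. Reporter mRNA was measured by RT-PCR, 6-FAM primer extension, HpaI digestion and capillary electrophoresis; gain-of-signal versus DMSO.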

[7] = molecular target: Bile acid receptor (Homo sapiens) (UniProt Q96RI1); assay: ATG_FXR_TRANS: Attagene TRANS-FACTORIAL HepG2 Assay for Farnesoid X Receptor (FXR) (AID 2282979; active means hit-call score of the fitted dose curve at least 0.9, where 1 is the maximum;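 further: hits raise reporter mRNA above DMSO so AC50 marks FXR activation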); settings: HepG2 Attagene TRANS FXR-GAL4 reporter transcription
Outline: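 After 24 h chemical treatment of transfected HepG2 cells, GAL4-UAS reporter transcripts driven by an exogenous FXR-GAL4 fusion were measured by RT-PCR and capillary electrophoresis. Increases over DMSO were fitted.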

[8] = molecular target: Oxysterols receptor LXR-alpha (Homo sapiens) (UniProt Q13133); assay: ATG_LXRa_TRANS: Attagene TRANS-FACTORIAL HepG2 Assay for human Liver X Receptor alpha (LXRa) (AID 2282980; active means hit-call score of the fitted dose curve at least 0.9, where 1 is the maximum); settings: HepG2 Attagene TRANS reporter, LXRa transactivation
Outline: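 In this multiplexed TRANS system, compounds act on HepG2 cells carrying GAL4-UAS reporter units and a receptor-GAL4 fusion for 24 h. Induced reporter RNA is amplified, fluorescently labelled and sized by capillary electrophoresis, with DMSO as baseline.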

[9] = molecular target: Oxysterols receptor LXR-beta (Homo sapiens) (UniProt P55055); assay: ATG_LXRb_TRANS: Attagene TRANS-FACTORIAL HepG2 Assay for human Liver X Receptor beta (LXRb) (AID 2282981; active means hit-call score of the fitted dose curve at least 0.9, where 1 is the maximum); settings: HepG2 Attagene TRANS GAL4-LXRb reporter, mRNA
Outline: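 Gain-of-signal mRNA reporter endpoint, DMSO as negative control. Transiently transfected HepG2 cells carrying the NR-Gal4 chimera and GAL4-UAS reporter units were treated 24 h; transcripts quantified by RT-PCR and capillary electrophoresis fluorescence.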

[10] = ATG_M_06_TRANS: Attagene TRANS-FACTORIAL HepG2 Assay for M06 Transcription Factor (Internal Marker) (AID 2282983; active means hit-call score of the fitted dose curve at least 0.9, where 1 is the maximum); settings: HepG2 Attagene TRANS M06 internal marker reporter
Outline: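 Internal-marker background readout from a multiplexed TRANS reporter system in HepG2; 24 h dosing; mRNA induction quantified by RT-PCR plus capillary electrophoresis fluorescence; DMSO as negative control and baseline.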

[11] = ATG_M_32_TRANS: Attagene TRANS-FACTORIAL HepG2 Assay for M32 Transcription Factor (Internal Marker) (AID 2282984; active means hit-call score of the fitted dose curve at least 0.9, where 1 is the maximum;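 further: transcript level of a background control reporter unit measured by RT-PCR and capillary electrophoresis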); settings: HepG2 Attagene TRANS M32 internal marker reporter
Outline: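 Capillary electrophoresis of 6-FAM-labelled reporter fragments gives the signal; data fitted for gain over DMSO negative control. Source: HepG2 cells bearing transient multiple reporter transcription units, 24 h exposure.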

[12] = molecular target: Nuclear receptor subfamily 4 group A member 2 (Homo sapiens) (UniProt P43354); assay: ATG_NURR1_TRANS: Attagene TRANS-FACTORIAL HepG2 Assay for human Nuclear Receptor Related Protein 1 (NURR1) (AID 2282985; active means hit-call score of the fitted dose curve at least 0.9, where 1 is the maximum); settings: HepG2 Attagene TRANS reporter, mRNA readout
Outline: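 HepG2 / transient MRTU transfection / 24 h compound exposure / RT-PCR + CE fluorescence of reporter mRNA / gain-of-signal vs DMSO.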

[13] = molecular target: Transcriptional activator Myb (Homo sapiens) (UniProt P10242); assay: ATG_Myb_CIS: Attagene CIS-FACTORIAL HepG2 Assay for human Myeloblastosis (Myb) Proto-Oncogene Transcription Factor (AID 2282986); settings: HepG2 Attagene CIS-FACTORIAL Myb reporter transcription; actives raise or lower the signal
Outline: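 HepG2, transient MRTU transfection (cis-element promoters, endogenous TF activity), 24 h compound exposure. Readout: reporter mRNA via RT-PCR, 6-FAM labeling, HpaI digest, capillary electrophoresis. Gain/loss fit vs DMSO.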

[14] = molecular target: Nuclear respiratory factor 1 (Homo sapiens) (UniProt Q16656); assay: ATG_NRF1_CIS: Attagene CIS-FACTORIAL HepG2 Assay for human Nuclear Respiratory Factor 1 (NRF1) Orphan Gene (AID 2282987); settings: HepG2 NRF1 cis-element reporter, Attagene multiplex; actives raise or lower the signal
Outline: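 Endogenous NRF1-driven reporter transcription measured in transiently transfected human HepG2 liver cells. Readout: reporter mRNA by RT-PCR and capillary electrophoresis with fluorescence detection, 24 h post-dosing. Gain or loss of signal fitted relative to DMSO baseline.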

[15] = ATG_NFI_CIS: Attagene CIS-FACTORIAL HepG2 Assay for human Nuclear Factor I (NFI) (AID 2282989); settings: HepG2 cis-regulatory reporter, NFI response element transcription; actives raise or lower the signal
Outline: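 Multiplexed cis-reporter system in human HepG2 cells reports native TF activity as reporter mRNA induction 24 h post-dose. Fragments labelled with 6-FAM, HpaI-digested and resolved by capillary electrophoresis; activity fitted both directions versus DMSO.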

[16] = molecular target: X-box-binding protein 1 (Homo sapiens) (UniProt P17861); assay: ATG_Xbp1_CIS: Attagene CIS-FACTORIAL HepG2 Assay for human X-box Binding Protein 1 (XBP1) (AID 2282972); settings: HepG2 XBP1 cis-element reporter, Attagene multiplex; actives raise or lower the signal
Outline: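 HepG2 cells transiently transfected with cis-regulated multiple reporter transcription units; endogenous transcription factor activity measured 24 hours after chemical dosing. Reporter mRNA quantified by RT-PCR, 6-FAM primer extension, HpaI digestion and capillary electrophoresis; bidirectional fitting versus DMSO.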

[17] = molecular target: Glucocorticoid receptor (Homo sapiens) (UniProt P04150); assay: ATG_GR_TRANS: Attagene TRANS-FACTORIAL HepG2 Assay for human Glucocorticoid Receptor (GR) (AID 2282978; active means hit-call score of the fitted dose curve at least 0.9, where 1 is the maximum;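 further: activators score as hits since higher reporter transcript over DMSO is fitted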); settings: HepG2 Attagene TRANS GR reporter, mRNA transcription
Outline: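 Transient MRTU transfection of HepG2 (GAL4-UAS reporters, exogenous NR-GAL4 chimeras), 24 h dosing. Readout: reporter transcript via RT-PCR + capillary electrophoresis fluorescence. Positive direction vs DMSO baseline.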

[18] = molecular target: Hepatocyte nuclear factor 4-alpha (Homo sapiens) (UniProt P41235); assay: ATG_HNF4a_TRANS: Attagene TRANS-FACTORIAL HepG2 Assay for human Hepatocyte Nuclear Factor 4 alpha (HNF4a) (AID 2282982; active means hit-call score of the fitted dose curve at least 0.9, where 1 is the maximum); settings: HepG2 HNF4a transactivation reporter, mRNA readout
Outline: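 Gain-of-signal mRNA induction, relative to DMSO vehicle, was read after 24 h compound treatment of HepG2 cells bearing transfected GAL4-UAS reporters. Detection used RT-PCR, 6-FAM primer extension and capillary electrophoresis.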

[19] = molecular target: Steroid hormone receptor ERR1 (Homo sapiens) (UniProt P11474); assay: ATG_ERRa_TRANS: Attagene TRANS-FACTORIAL HepG2 Assay for human Estrogen-Related Receptor alpha (ERRa) (AID 2282971; active means hit-call score of the fitted dose curve at least 0.9, where 1 is the maximum); settings: HepG2 Attagene TRANS reporter, ERRa transactivation
Outline: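 Signal gain relative to DMSO for an ERRa-Gal4 chimeric receptor, read as reporter mRNA by RT-PCR/capillary electrophoresis. Human HepG2 liver cells, transient multiplex reporter transfection, 24 h chemical exposure.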

Measured: outcome

Chain of Oxysterols receptor LXR-alpha (Homo sapiens) (Q13133 whole entry, looked up, the tested form may be a part): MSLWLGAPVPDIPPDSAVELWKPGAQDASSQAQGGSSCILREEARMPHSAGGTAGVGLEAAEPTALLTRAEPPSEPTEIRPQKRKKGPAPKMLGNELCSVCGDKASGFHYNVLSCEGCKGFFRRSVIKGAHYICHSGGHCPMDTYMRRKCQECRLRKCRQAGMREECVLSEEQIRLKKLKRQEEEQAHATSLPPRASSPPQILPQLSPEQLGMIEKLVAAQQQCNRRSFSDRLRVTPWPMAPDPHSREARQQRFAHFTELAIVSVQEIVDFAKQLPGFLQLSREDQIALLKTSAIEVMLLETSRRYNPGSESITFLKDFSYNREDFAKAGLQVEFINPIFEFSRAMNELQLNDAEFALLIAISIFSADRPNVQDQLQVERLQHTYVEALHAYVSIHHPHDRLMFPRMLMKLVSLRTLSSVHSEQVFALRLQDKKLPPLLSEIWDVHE
Chain of Glucocorticoid receptor (Homo sapiens) (P04150 whole entry, looked up, the tested form may be a part): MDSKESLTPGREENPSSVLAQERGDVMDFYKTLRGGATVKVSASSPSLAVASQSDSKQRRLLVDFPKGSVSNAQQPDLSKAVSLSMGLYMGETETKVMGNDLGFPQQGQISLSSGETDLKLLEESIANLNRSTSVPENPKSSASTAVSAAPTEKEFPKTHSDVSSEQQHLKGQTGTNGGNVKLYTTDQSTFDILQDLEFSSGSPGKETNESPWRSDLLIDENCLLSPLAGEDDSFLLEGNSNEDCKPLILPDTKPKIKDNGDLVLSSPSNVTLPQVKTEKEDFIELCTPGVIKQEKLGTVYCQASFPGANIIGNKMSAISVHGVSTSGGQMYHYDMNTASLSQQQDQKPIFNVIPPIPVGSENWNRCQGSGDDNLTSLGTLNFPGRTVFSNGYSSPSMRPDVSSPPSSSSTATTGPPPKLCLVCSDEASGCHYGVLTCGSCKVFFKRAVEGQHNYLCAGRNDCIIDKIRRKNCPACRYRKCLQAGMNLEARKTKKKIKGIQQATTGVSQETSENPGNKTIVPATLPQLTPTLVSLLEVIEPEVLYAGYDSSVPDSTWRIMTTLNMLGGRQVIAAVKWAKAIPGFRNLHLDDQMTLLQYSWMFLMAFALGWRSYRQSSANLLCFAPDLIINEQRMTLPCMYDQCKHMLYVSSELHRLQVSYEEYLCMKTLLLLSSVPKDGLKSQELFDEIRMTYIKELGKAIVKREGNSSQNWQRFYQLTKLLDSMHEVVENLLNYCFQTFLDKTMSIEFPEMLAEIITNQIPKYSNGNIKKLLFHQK
Chain of Bile acid receptor (Homo sapiens) (Q96RI1 whole entry, looked up, the tested form may be a part): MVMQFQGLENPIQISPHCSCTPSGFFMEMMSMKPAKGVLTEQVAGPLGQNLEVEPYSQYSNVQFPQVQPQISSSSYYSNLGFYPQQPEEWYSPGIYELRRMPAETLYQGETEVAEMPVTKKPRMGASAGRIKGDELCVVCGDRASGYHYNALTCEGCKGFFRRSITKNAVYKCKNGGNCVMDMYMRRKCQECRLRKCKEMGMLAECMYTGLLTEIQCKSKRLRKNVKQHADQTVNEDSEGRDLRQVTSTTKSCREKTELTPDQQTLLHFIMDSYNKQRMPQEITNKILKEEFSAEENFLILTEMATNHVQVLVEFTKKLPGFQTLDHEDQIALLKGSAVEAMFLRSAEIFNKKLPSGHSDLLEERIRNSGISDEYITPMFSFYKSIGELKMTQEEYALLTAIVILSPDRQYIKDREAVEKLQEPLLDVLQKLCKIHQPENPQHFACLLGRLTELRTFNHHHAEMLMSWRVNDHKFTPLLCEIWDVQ
Chain of Nuclear receptor subfamily 1 group I member 3 (Homo sapiens) (Q14994 whole entry, looked up, the tested form may be a part): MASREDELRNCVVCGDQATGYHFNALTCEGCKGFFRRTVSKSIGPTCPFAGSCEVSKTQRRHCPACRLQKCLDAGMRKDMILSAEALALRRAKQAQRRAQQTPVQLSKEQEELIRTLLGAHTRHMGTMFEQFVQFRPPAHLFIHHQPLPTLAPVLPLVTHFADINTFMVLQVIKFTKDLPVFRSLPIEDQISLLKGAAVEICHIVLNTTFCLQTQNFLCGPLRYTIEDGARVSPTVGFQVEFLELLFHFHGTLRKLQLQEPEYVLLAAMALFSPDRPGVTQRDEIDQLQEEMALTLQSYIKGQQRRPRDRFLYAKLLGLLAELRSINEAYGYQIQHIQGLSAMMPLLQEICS
Chain of Nuclear respiratory factor 1 (Homo sapiens) (Q16656 whole entry, looked up): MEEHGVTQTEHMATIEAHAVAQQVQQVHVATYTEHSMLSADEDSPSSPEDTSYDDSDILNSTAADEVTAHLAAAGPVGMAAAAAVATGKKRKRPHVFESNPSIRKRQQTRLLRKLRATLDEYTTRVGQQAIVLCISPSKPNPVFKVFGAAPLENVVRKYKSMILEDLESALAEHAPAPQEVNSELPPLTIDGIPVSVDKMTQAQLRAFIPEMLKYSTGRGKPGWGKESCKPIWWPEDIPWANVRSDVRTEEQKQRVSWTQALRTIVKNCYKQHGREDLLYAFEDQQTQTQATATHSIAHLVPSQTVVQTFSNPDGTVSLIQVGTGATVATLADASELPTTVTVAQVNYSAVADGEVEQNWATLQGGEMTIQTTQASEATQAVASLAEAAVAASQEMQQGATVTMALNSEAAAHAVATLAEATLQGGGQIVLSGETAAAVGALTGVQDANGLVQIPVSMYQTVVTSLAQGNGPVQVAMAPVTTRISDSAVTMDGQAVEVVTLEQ
Chain of Nuclear receptor subfamily 4 group A member 2 (Homo sapiens) (P43354 whole entry, looked up): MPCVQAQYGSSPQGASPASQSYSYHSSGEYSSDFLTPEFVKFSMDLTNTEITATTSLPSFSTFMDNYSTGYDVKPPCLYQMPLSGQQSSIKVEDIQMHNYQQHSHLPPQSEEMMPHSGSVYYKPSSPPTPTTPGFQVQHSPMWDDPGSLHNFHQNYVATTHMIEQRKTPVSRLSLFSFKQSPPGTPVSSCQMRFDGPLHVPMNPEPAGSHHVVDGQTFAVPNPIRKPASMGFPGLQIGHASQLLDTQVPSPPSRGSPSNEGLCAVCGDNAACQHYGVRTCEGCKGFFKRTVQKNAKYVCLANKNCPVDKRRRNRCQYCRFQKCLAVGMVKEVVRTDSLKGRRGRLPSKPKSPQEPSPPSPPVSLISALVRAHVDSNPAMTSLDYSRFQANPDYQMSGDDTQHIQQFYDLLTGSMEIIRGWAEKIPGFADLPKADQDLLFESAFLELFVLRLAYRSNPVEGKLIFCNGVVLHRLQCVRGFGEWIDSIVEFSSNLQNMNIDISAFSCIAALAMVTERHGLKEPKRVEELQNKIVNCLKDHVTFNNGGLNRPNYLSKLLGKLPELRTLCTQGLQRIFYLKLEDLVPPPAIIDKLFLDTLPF
Chain of Oxysterols receptor LXR-beta (Homo sapiens) (P55055 whole entry, looked up, the tested form may be a part): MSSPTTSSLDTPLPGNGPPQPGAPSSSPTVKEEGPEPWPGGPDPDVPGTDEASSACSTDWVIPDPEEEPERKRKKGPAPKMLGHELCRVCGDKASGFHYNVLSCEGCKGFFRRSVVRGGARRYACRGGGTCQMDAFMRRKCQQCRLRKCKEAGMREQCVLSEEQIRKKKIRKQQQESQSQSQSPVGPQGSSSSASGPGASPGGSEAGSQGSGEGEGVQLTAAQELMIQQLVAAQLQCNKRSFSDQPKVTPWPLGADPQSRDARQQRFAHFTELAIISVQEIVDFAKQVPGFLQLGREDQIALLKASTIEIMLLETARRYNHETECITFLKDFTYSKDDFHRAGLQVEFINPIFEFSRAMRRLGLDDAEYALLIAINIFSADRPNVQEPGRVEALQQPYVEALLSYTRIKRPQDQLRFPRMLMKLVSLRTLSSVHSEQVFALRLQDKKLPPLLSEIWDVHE
Chain of X-box-binding protein 1 (Homo sapiens) (P17861 whole entry, looked up): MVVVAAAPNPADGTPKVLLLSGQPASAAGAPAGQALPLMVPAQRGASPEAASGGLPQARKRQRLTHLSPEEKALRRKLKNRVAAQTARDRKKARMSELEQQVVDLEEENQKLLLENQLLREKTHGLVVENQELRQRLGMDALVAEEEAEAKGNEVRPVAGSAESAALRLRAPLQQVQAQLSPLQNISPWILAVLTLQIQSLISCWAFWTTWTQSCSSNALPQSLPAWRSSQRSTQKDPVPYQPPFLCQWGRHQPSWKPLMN
Chain of Transcriptional activator Myb (Homo sapiens) (P10242 whole entry, looked up): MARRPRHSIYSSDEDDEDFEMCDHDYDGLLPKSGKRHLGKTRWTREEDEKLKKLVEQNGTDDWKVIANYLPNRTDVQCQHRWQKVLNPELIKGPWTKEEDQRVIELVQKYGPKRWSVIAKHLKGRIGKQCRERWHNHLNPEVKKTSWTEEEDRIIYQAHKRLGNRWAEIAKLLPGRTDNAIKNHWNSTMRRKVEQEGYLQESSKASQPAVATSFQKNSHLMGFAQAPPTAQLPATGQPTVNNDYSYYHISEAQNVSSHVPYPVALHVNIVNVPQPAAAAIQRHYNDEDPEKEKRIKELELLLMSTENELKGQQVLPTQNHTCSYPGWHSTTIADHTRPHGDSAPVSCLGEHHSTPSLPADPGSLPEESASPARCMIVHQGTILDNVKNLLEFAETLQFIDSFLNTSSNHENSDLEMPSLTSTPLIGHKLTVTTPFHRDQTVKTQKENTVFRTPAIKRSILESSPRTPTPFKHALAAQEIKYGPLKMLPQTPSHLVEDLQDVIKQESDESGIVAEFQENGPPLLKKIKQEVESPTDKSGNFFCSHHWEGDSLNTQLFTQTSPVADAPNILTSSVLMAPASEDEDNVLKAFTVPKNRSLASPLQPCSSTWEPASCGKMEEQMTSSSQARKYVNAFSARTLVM
Chain of Hepatocyte nuclear factor 4-alpha (Homo sapiens) (P41235 whole entry, looked up, the tested form may be a part): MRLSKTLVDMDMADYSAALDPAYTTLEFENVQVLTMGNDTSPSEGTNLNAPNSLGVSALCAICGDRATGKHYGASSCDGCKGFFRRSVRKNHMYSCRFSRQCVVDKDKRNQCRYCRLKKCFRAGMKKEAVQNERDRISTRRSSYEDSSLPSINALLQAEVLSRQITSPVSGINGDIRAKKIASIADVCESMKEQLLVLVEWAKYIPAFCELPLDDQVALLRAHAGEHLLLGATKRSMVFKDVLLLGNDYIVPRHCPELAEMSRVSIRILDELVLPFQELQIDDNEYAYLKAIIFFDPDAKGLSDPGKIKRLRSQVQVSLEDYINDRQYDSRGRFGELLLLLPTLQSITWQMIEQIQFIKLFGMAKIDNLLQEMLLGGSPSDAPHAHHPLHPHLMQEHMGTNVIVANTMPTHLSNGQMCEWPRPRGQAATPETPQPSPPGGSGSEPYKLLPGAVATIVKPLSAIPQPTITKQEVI

CC/C=C\CC/C=C/CO
not listed: [16] | [17] | [18] | [19]
inactive: all other assays above

CCCCCCC(=O)c1ccccc1
inactive: [1] | [2] | [3] | [16] | [4] | [7] | [13] | [14] | [15]

Nc1ccn([C@H]2CS[C@@H](CO)O2)c(=O)n1
not listed: [5] | [6] | [7] | [8] | [11] | [12] | [19]
inactive: all other assays above

O=CN1CCOCC1
not listed: [3] | [5] | [6] | [7] | [12] | [17] | [19]
inactive: all other assays above

CCCCCC(C=O)=Cc1ccccc1
inactive: [1] | [2] | [4] | [5] | [7] | [10] | [11] | [13] | [14] | [15]

CCCCCCCCSCCO
not listed: [3] | [4] | [5] | [6] | [9] | [12] | [18] | [19]
inactive: all other assays above

CC/C=C\CCOC(=O)CC
inactive: [1] | [2] | [16] | [4] | [7] | [12] | [13] | [14] | [15]

Nc1ccccc1[N+](=O)[O-]
not listed: [3] | [5] | [6] | [8] | [9] | [18]
inactive: all other assays above
